# Potency and affinity values are given separately. Results filed as inconclusive are left out. Values without a mark were called inactive.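 How the source made its calls: active means fitted half-maximal concentration no higher than twice the top tested dose, in every repeat run; inconclusive means repeat runs disagree, poor fit, or flat partial inhibition; inactive means the rest.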
# Biological target: Endoplasmic reticulum aminopeptidase 1 (Homo sapiens) (UniProt Q9NZ08)
# Experiment: inhibition of human ERAP1 enzyme activity – biochemical, cherry-pick, set 2, plate reader, dose response (AID 743314);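 further: 0% = neutral control wells and -100% = L-leucinethiol positive control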
# Conditions: Recombinant ERAP1, Leu-AMC fluorescence, 60 min; series mostly up to 11 µM; activity change, negative = inhibition: at the top concentration
# Sequence of Endoplasmic reticulum aminopeptidase 1 (Homo sapiens) (Q9NZ08 whole entry, looked up): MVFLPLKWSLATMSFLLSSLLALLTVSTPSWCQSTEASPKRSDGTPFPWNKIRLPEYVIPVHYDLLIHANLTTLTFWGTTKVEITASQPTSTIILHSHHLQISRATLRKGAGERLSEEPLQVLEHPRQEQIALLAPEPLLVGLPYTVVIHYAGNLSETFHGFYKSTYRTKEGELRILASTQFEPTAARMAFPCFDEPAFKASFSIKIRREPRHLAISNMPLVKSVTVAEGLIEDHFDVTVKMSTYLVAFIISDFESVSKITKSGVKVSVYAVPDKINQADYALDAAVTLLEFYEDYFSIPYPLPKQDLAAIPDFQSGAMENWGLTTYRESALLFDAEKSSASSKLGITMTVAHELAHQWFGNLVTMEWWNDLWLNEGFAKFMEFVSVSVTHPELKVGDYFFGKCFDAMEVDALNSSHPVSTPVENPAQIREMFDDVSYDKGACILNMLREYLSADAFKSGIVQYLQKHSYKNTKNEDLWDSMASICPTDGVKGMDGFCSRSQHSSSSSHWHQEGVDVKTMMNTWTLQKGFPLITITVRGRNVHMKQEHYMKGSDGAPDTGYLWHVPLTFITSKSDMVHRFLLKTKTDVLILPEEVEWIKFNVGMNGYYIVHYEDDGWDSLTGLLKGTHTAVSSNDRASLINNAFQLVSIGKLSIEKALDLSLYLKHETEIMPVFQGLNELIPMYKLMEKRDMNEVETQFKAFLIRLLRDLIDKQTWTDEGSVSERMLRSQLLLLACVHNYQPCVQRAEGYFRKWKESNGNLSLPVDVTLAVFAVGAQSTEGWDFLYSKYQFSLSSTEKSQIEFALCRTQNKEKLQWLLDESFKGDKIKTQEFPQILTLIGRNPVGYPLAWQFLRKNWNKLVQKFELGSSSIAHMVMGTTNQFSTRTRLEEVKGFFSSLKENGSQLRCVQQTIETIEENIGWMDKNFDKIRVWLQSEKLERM
row,SMILES,"activity change, negative = inhibition"
1,O=C(Nc1ccc(C(F)(F)F)cc1)N1[C@@H]2CNC[C@H]1C2c1ccc(-c2ccncc2)cc1 (stereo partly drawn),42.7%
2,CCOc1ccccc1N1CCN(C(=O)C2=CC=CN3CCS(=O)(=O)N=C23)CC1,-12.7%
3,CC(OC(=O)c1cc(=O)[nH]c2ccccc12)C(=O)Nc1ccccc1F (stereo not drawn),3.54%

# Source: PubChem BioAssay AID743314 (Broad Institute, 2014)
